# A selection: hits, their analogues and other compounds. The true share with any hit is near 2.7%.
# HSP90 refold inh: HSP90 inhibitors, primary screen, cell lysate, luminescence. AID 1789, 2009. hit rate 0.91% among 290,000. Rabbit reticulocyte lysate, luciferase refolding luminescence, 3 h. inhibition, % at 5.6 µM;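 active = inhibition above the screen-wide mean plus 3 SD, computed separately per campaign, cut at about 16% in these data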;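 note: 0% = DMSO wells and 100% = 60 µM geldanamycin wells; inhibitors lower the luminescence because luciferase stays unfolded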
# SENP8 block-1: SENP8 protease inhibitors, primary screen, biochemical, luminescence. Sentrin-specific protease 8 (Homo sapiens), Q96LD8. purified SENP8, Z-RLRGG-aminoluciferin cleavage. inhibition, % at 10 µM. hit rate 1.2% among 330,000. AID 2540, 2010; in the data active = inhibition above about 50%
# SENP6 block: SENP6 protease inhibitors, primary screen, biochemical, luminescence, uHTS. Sentrin-specific protease 6 (Homo sapiens), Q9GZR1. Recombinant SENP6 catalytic domain, aminoluciferin luminescence. inhibition, % at 10 µM. hit rate 1.8% among 330,000;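 active = inhibition above about 50% at the single tested dose, limit read from the data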;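 note: plate controls were DMSO wells with enzyme for no effect and DMSO wells lacking enzyme for full effect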
# SENP8 block-2: human SENP8 protease inhibitors, primary screen, biochemical, fluorescence, Nedd8 protein substrate, uHTS | inhibition, % at 20 µM | Sentrin-specific protease 8 (Homo sapiens), Q96LD8 | AID 602440, 2012 | recombinant SENP8 | hit rate 0.64% among 360,000; in the data active = inhibition mostly above about 40%, no sharp cut-off; inactive = mostly below about 27%
# SENP7 inh: SENP7 protease inhibitors, primary screen, biochemical, luminescence, uHTS; recombinant SENP7, Z-RLRGG-aminoluciferin luminescence, 40 min; inhibition, % at 5 µM; hit rate 1.5% among 330,000;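 active = inhibition above about 50% at the single test dose, limit read from the data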;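 note: plate controls were DMSO with enzyme for no effect and no enzyme buffer wells for full effect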
# Target sequence (Q9BQF6 706-1050 limits assumed): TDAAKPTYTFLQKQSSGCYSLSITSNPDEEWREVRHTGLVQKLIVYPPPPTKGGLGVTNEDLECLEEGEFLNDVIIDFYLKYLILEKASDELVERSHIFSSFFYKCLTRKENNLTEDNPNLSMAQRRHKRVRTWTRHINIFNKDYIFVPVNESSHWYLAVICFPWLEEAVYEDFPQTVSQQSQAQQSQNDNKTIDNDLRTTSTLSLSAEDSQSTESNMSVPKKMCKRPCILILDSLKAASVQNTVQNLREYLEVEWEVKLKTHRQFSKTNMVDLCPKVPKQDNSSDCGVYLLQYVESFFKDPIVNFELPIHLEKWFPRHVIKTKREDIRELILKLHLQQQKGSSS
# SENP8 conf: SENP8 protease inhibitors, retest, confirmation, biochemical, luminescence, single concentration. shares compounds with SENP7 inh. Recombinant SENP8, Z-RLRGG-aminoluciferin luminescence, 60 min. inhibition, % at 12.5 µM. hit rate 40% among 6,200;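 active = mean inhibition across replicates above about 50%, limit read from the data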
# SENP6 confirm: SENP6 protease inhibitors, confirmation, biochemical, luminescence, single concentration; hit rate 58% among 6,200; recombinant SENP6, Z-RLRGG-aminoluciferin luminescence; inhibition, % at 12.5 µM; shares compounds with SENP7 inh
# SENP7 confirm: SENP7 protease inhibitors, retest, confirmation, biochemical, luminescence, single concentration | shares compounds with SENP7 inh | recombinant SENP7, Z-RLRGG-aminoluciferin luminescence, 40 min | inhibition, % at 12.5 µM | hit rate 69% among 6,200 | AID 488917, 2010
# Casp3 select: caspase-3 protease inhibitors, confirmation, selectivity assay for SENP inhibitor project, biochemical, single concentration; shares compounds with SENP7 inh; purified caspase-3, Z-DEVD-aminoluciferin luminescence, 60 min; inhibition, % at 12.5 µM; hit rate 60% among 6,200; AID 488918, 2010;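 active = mean inhibition above about 50%, limit read from the data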;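 note: plate controls were enzyme with DMSO for no effect and wells without caspase-3 for full effect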
# Target sequence (P42574 28-227 limits assumed): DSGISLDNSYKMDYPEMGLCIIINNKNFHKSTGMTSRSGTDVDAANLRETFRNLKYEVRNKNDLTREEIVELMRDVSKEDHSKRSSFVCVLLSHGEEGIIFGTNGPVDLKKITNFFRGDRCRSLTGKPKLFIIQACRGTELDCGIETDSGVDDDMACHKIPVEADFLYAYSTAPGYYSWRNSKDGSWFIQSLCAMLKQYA
# SENP luc ctr: interferes with luciferase luminescence in SENP counter-screen | shares compounds with SENP7 inh | Pre-incubated SENP8/Z-RLRGG-aminoluciferin, luciferase luminescence interference | inhibition, % at 12.5 µM | hit rate 39% among 6,200 | AID 488919;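 active = mean inhibition above about 50% when retested at one dose, limit read from the data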;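 note: plate controls were DMSO wells with completed reaction for no effect and substrate without enzyme for full effect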
# Starred values were filed as active, the others as inactive; . = no result shown.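 Rule for the calls, unless noted: active = mean inhibition above about 50% in the one-dose retest (limit read from the data); inactive = the rest.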
SMILES,HSP90 refold inh,SENP8 block-1,SENP6 block,SENP8 block-2,SENP7 inh,SENP8 conf,SENP6 confirm,SENP7 confirm,Casp3 select,SENP luc ctr
CCCOc1ccc(/C=C/C(=O)N2CCN(C(=O)c3ccco3)CC2)cc1OC,.,.,.,-201,.,.,.,.,.,.
O=C(c1cnn(-c2nc3ccccc3s2)c1)c1ccccc1O,-1,38,79*,17,82*,16,37,24,18,9
COc1ccc(Nc2nc(C)cc(C)n2)cc1Cl,-3,39,70*,20,67*,62*,59*,86*,68*,65*
COc1cc(C(=O)Nc2scc(-c3ccc(Br)cc3)c2C(=O)O)cc(OC)c1OC,-5,9,7,-151,5,.,.,.,.,.
CC1=NN(C(N)=S)C(=O)C1N=Nc1ccccc1 (stereo not drawn),-1,59*,72*,23,53*,19,55*,14,35,0
c1ccc(-c2csc(NC3CCCCC3)n2)cc1,0,48,66*,6,4,83*,82*,95*,62*,67*
O=C(Nc1nnc(CSCc2ccccc2F)s1)c1cccc([N+](=O)[O-])c1,-2,25,56*,-19,4,10,6,2,7,1
CCOC(=O)C(NCc1ccccc1OC)(NC(=O)CC)C(F)(F)F (stereo not drawn),0,1,-8,13,3,.,.,.,.,.
Cc1ccc(C(=O)NNC(=S)Nc2cccc3ccccc23)s1,-2,28,55*,-328,44,-11,-13,-1,-2,16
Clc1ccccc1C1Nc2cccc3cccc(c23)N1,4,-1,18,-70,0,.,.,.,.,.
Cc1ccc(/C=C/C(=O)c2ccc(C)cc2)cc1,1,-2,52*,12,-12,2,-9,-23,-7,4
N#Cc1ccccc1Sc1ccccc1C(=O)Nc1ccc2ccccc2c1,2,6,13,1,4,.,.,.,.,.
COc1ccc2[nH]c3c(=O)n(Cc4ccc(C(=O)N5CCC(C(N)=O)CC5)cc4)c(=S)[nH]c3c2c1,-1,67*,69*,-300,57*,73*,72*,87*,68*,41
COc1ccc(NC(=O)C(Sc2ccccc2)c2ccccc2)c(OC)c1 (stereo not drawn),2,-2,-3,18,5,.,.,.,.,.
O=C(Nc1ccccn1)c1sc2cccc(F)c2c1Cl,-2,7,-18,-1,90*,9,13,3,6,-1
CC(=O)Nc1ccc(C(=O)N2CCCCC2c2cc(C(=O)Nc3cccc(C#N)c3)no2)cc1 (stereo not drawn),.,.,.,2,.,.,.,.,.,.
CC1(Cc2cc(Cl)ccc2C(F)(F)F)C(=O)Nc2cc(C(F)(F)F)ccc21 (stereo not drawn),.,.,.,-4,.,.,.,.,.,.
COc1cccc(C(=O)NNC(=O)C(=O)Nc2ccc(C)c(Cl)c2)c1,-2,-1,-5,4,3,.,.,.,.,.
COc1cc(/C=C2/C(=O)NN(c3cccc(Cl)c3)C2=O)cc(OC)c1O,0,-2,2,32,0,.,.,.,.,.
Cc1cc(C(=O)COC(=O)c2ccccc2O)c(C)n1CC1CCCO1 (stereo not drawn),.,95*,97*,-21,97*,98*,99*,102*,88*,56*
COC(=O)C1=C(N)Oc2cc(C)n(Cc3cccnc3)c(=O)c2C1c1ccc(OC)c(OC)c1OC (stereo not drawn),1,0,-13,25,4,.,.,.,.,.
COc1ccc2nc(N3CCC(C)CC3)c(C#N)cc2c1,2,11,72*,-326,-5,6,6,9,4,5
O=C(Nc1ccccc1)c1ccc(OC(=O)c2ccccc2)cc1,-2,13,54*,5,81*,4,8,12,9,0
C[C@]12CC[C@@H]3c4ccc(OC(=O)c5ccccc5)cc4CC[C@H]3[C@@H]1CC[C@@H]2O,5,6,6,1,5,.,.,.,.,.
COc1ccc(C(=O)Nc2cc(S(=O)(=O)N3CCCCC3)ccc2C)cc1,.,.,.,4,.,.,.,.,.,.
SMILES,HSP90 refold inh,SENP8 block-1,SENP6 block,SENP8 block-2,SENP7 inh,SENP8 conf,SENP6 confirm,SENP7 confirm,Casp3 select,SENP luc ctr
Cc1nc(-c2ccccc2)sc1-c1ccnn1C,-3,-5,-4,-420,7,.,.,.,.,.
Cc1[nH]nc(SCC(=O)N2CCCCCC2)c1[N+](=O)[O-],1,52*,-16,14,11,98*,100*,103*,99*,88*
O=C(N/N=C/c1cccs1)c1[nH]ncc1Br,1,50,76*,9,76*,61*,58*,86*,90*,68*
COc1cc(OC)cc(C(=O)Nc2nnc(NC(=S)Nc3ccccc3)s2)c1,4,-3,1,-32,3,.,.,.,.,.
O=C(Nc1cccc2nsnc12)c1ccc2c(c1)OCO2,-9,52*,69*,-407,60*,30,66*,77*,67*,11
CCC(=O)Nc1ccc(NC(=S)NC(=O)c2oc3ccccc3c2C)cc1,-3,3,-4,31,0,.,.,.,.,.
COc1cc(/C=N/NC(=O)c2ccoc2C)ccc1O,7,60*,68*,-22,61*,66*,64*,89*,89*,69*
Cc1ccc(CNC(=O)c2ccccc2NC(=O)C2=CSCCO2)cc1,2,-5,-3,-25,-8,.,.,.,.,.
O=C(NNc1ccccn1)c1ccccc1CC[N+](=O)[O-],-4,-1,5,-8,-9,.,.,.,.,.
COc1ccc(N(CC(=O)NCc2ccncc2)S(=O)(=O)c2ccc(C)c([N+](=O)[O-])c2)cc1,-7,0,85*,22,1,-2,0,-2,-1,0
O=C(Nc1ccc2ccccc2n1)c1ccccc1Br,1,77*,79*,0,84*,9,80*,97*,82*,17
Cc1cccc(C(=O)Nc2scc(CC(C)C)c2C(=O)O)c1,-3,19,26,-20,9,.,.,.,.,.

# Compound activity deposited in PubChem by several laboratories.
